In the library only some 1.6% were active in any assay of this set; here they are far more common.
3CLpro inhibitor = SARS-CoV 3CLpro protease inhibition; P0C6X7; recombinant SARS-CoV 3CLpro, quenched FRET peptide cleavage; inhibition, % at 6 µM; hit rate 0.14% among 290,000; AID 1706; in the data active = inhibition above about 12%
BH1578 lux ind = induces V. cholerae light production without autoinducers; hit rate 0.16% among 350,000; V. cholerae BH1578 lux reporter, luminescence, 6 h; AID 588436; activation, % at 18.7 µM; in the data active = activation mostly above about 9.7%, no sharp cut-off
PrPC surface inh = cell surface PrPC inhibition, primary TR-FRET screen. inhibition, % at 13.8 µM. TR-FRET read-out. P04156. hit rate 0.43% among 370,000; in the data active = inhibition above about 24%; also: 0% = median of the test wells and 100% = reference compound wells
PfHsp40 rescue = restores yeast growth despite PfHsp40 toxicity | S. cerevisiae expressing PfHsp40, growth rescue, ATP luminescence | growth rescue, % at 12.5 µM | hit rate 0.68% among 340,000 | AID 504582; in the data active = growth rescue above about 28%, passing the limit was not always enough;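 also: yeast W303a lacking pdr1 and pdr3 grown in galactose medium; growth measured after three days at 30 °C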
PrP UTR inh = suppresses PrP 5' UTR mRNA reporter expression. hit rate 0.35% among 340,000. inhibition, % (concentration not given with the values). cell-based PrP 5' UTR mRNA reporter, plate reader; in the data active = inhibition above about 52%; also: 0 = median of the neutral control wells
PriA SSB inh = inhibitors of Klebsiella pneumoniae PriA binding to SSB C-terminal tail; inhibition, % at 33 µM; AlphaScreen SSBct-PriA binding, biotinylated peptide; hit rate 0.6% among 430,000; in the data active = inhibition mostly above about 37%, no sharp cut-off; inactive = mostly below about 20%;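 also: plate controls were negative control peptide for no effect and reference peptide for full effect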
* marks the source's active call; other numbers are inactive results; i = inactive; x = no result given.

SMILES	3CLpro inhibitor	BH1578 lux ind	PrPC surface inh	PfHsp40 rescue	PrP UTR inh	PriA SSB inh
COc1ccccc1N1CCN(C(=O)c2csc(Nc3ccccc3)n2)CC1	x	x	x	x	x	24*
CCCc1nc(SCC(=O)N2CCC(Cc3ccccc3)CC2)c2c(=O)n(C)c(=O)n(C)c2n1	-3	1	-4	184*	-14	-6
COC(=O)c1ccc(Cn2cnc3c(cnn3-c3cccc(Cl)c3)c2=O)o1	x	x	x	x	x	-11
CN1CCN(c2ccc(NC(=O)c3ccc([N+](=O)[O-])o3)cc2Cl)CC1	3	i	12	-1	4	-1
CC(NC(=O)c1cccs1)C(=O)Nc1nc(-c2ccccn2)cs1 (configuration not stated)	x	x	x	x	x	103*
CCOC(=O)C1=C(C)NC(=S)NC1c1cccc2ccccc12 (configuration not stated)	x	x	x	x	x	26
COc1cnc(-c2ccccn2)nc1Oc1ccccc1	5	i	-3	2	-1	64*
Oc1ccccc1N=Cc1c(O)ccc2oc3c(c12)CCCC3	2	0	-6	190*	-8	-6
Cc1ccc(SCCNC(=O)c2ccc(C)c([N+](=O)[O-])c2)cc1	-3	0	-3	48*	-12	4
O=C(COC(=O)c1ccc([N+](=O)[O-])o1)Nc1cccc2ccccc12	-1	i	-30	80*	-4	-7
COc1ccccc1NC(=O)CSc1n[nH]c(-c2ccccn2)n1	-1	0	-1	-1	-13	77*
Nc1ccnc2ccc(Cl)cc12	x	x	x	x	x	4
Cc1[nH]c(=O)c(C(=O)Nc2ccccc2C(N)=O)c(O)c1C	x	x	x	x	x	-11
COc1cnc(-c2ccccn2)nc1Sc1ccccc1	6	0	5	268*	-16	22
O=C(Nc1cccnc1)C1CC(=O)N(C2CCOCC2)C1 (configuration not stated)	x	x	x	x	x	-14
Cc1sc2ncnc(Sc3ccccc3C(=O)Nc3ccc(C#N)cc3)c2c1C	3	0	21	0	-17	2
CCCCC(=O)NN=Cc1ccc(Sc2cccc3cccnc23)o1	x	x	x	x	x	100*
O=C(COc1ccc(F)cc1)Nc1nc(-c2ccccn2)cs1	x	2	0	1	-16	58*
CCN(c1ccccc1)S(=O)(=O)c1ccc(C(=O)N(CCCN(C)C)c2nc3cc4c(cc3s2)OCO4)cc1	0	i	-13	2	-7	32
COCC(=O)N1CCCc2ccc(NC(=O)N3CCNC3=O)cc21	x	x	x	x	x	-8
COc1cccc(OC)c1C(=O)NC(C)C12CC3CC(CC(C3)C1)C2 (configuration not stated)	-7	i	8	84*	-14	4
COc1cc(C2CC(=O)NC(SCC(=O)Nc3nccs3)=C2C#N)cc(OC)c1OC (configuration not stated)	x	x	x	x	x	0
CCOC(=O)c1ccc(NC(=O)CSc2nccn2-c2ccc(OC)cc2OC)cc1	x	x	x	x	x	-29
COc1ccc(OC)c(Nc2nc(CC(=O)NCCC3=CCCCC3)cs2)c1	x	x	x	x	x	22*
CCNC(=S)NNC(=O)c1csc2c1CCCC2	-4	-3	x	-1	-15	-18
SMILES	3CLpro inhibitor	BH1578 lux ind	PrPC surface inh	PfHsp40 rescue	PrP UTR inh	PriA SSB inh
COc1cccc(C(=O)N(Cc2ccccn2)c2nc3c(C)ccc(Cl)c3s2)c1OC	x	x	x	x	x	2
CC(C)N1CCc2c(sc(NC(=O)CN3C(=O)CCC3=O)c2C#N)C1	x	x	x	x	x	3
Cc1ccc(S(=O)(=O)Nc2ccc3c(c2)CN(C(=O)C2CC2)CC3)s1	x	x	x	x	x	-2
CCc1c(C)nc(SCC(=O)Nc2ccc(Br)cc2)[nH]c1=O	3	0	1	-1	15	101*
CC(=O)O[C@@H]1[C@@H](O)[C@@H](O)[C@H](Oc2c(-c3ccc(O)cc3)oc3c(CC=C(C)C)c(O)cc(O)c3c2=O)O[C@H]1C	x	x	x	x	x	18
O=[N+]([O-])c1cc(Cl)cc(/C=N\Nc2ccccn2)c1O	-4	25*	-5	5	23	x
COc1ccccc1CN(C)CC(=O)Nc1cccc(S(=O)(=O)N2CCCC2)c1	x	-13	6	2	-19	-3
CCOC(=O)Cc1cc(=O)n(-c2nc3ccccc3s2)[nH]1	8	-5	1	140*	-9	5

Bioassay records from PubChem BioAssay.
